Reference: PubChem BioAssay (NCATS)
Inconclusive results are not listed. Entries that show only a call come without a potency. Active and inactive are the calls of the source. Calls follow the shape of the dose curve; as a rule, active = well fitted cell-killing curve with a large enough effect; inconclusive = small, poorly fitted or top-dose-only effect; inactive = flat fitted curve, though single readings scatter.

assay: Cell Viability - LYMP2-018 (AID 985); conditions: LYMP2-018 lymphoblastoid cells, viability (qHTS); series mostly up to 92.2 µM;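 also: compound exposure lasted 24 hr at 37 °C; nearly all actives have a fitted effect of over 50% in size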
From the text: NIH Chemical Genomics Center [NCGC]
NIH Molecular Libraries Screening Centers Network [MLSCN]
National Institutes of Environmental Health Sciences [NIEHS]
National Toxicology Program [NTP]
We have developed a 1536-well cell-based assay for quantitative high throughput screening (qHTS) against a number of cell lines to determine in vitro cytotoxicity of small molecules. This particular assay uses a human lymphoblastoid cell line (LYMP2-018) purchased from Coriell Institute for Medical Research.
NCGC Assay Protocol Summary:
The CellTiter-Glo luminescent cell viability assay (Promega) is a homogeneous method to measure the number of viable cells in culture. The end point readout of this assay is based on quantitation of intracellular ATP, an indicator of metabolic activity, using the luciferase reaction. Luciferase catalyzes the oxidation of beetle Luciferin to oxyluciferin and light in the presence of ATP. The luminescent signal is proportional to amount of ATP present.
Using the CellTiter-Glo luminescent cell viability assay, the amount of cellular ATP was measured in the lymphoblastoid cell line with complete culture medium following compound treatment for 24 hours. The assay was performed in opaque white Kalypsys 1536-well plates. In the screen, tetraoctylammonium bromide was used as positive control. Library compounds were measured for their ability to cause acute toxicity in the cell line, as reflected by a decrease in intracellular ATP levels, in a concentration-dependent manner. […] AC50 values were determined from concentration-response data modeled with the standard Hill equation.
qHTS protocol for CellTiter Glo lymphoblastoid cellular assay
[Step] [Parameter] [Value] [Description]
1. Reagent; 5 uL; 2500 lymphoblastoid cells/well
2. Time; 5 hr; 37 C incubation
4. Controls; 23 nL; Tetraoctylammonium bromide 6.4pM to 92 uM
5. Time; 24 hr; 37 C incubation
6. Reagent; 5 uL; CellTiter Glo reagent
7. Time; 30 min; Room Temperature
8. Detection; Luminescence; Viewlux plate reader
Keywords: cell viability, cytotoxicity, lymphoblastoid cell line, luminescence, NTPHTS, NTPHTS_NCGC, NIEHS, DSSTox, MLSMR, MLSCN, NIH Roadmap, qHTS, NCGC
Potency is read from the fitted curve at half-maximal effect.

SMILES | Potency
CC(C)OC(=O)Cc1ccccc1 | inactive
CN(C)C(=O)Cl | inactive
Clc1ccc(C(Cl)(Cl)Cl)cc1Cl | inactive
CCNCC | inactive
N#CC(O)c1ccccc1 (stereo not given) | inactive
O=[N+]([O-])c1ccc(O)c([N+](=O)[O-])c1 | inactive
CN(C)C(=O)Nc1ccc(Cl)cc1 | inactive
CCCCNC(=O)n1c(NC(=O)OC)nc2ccccc21 | inactive
S=C1NCCN1 | inactive
CC(C)CC(C)N (stereo not given) | inactive
CN1CSC(=S)N(C)C1 | 12.6 µM (active)
CN(C)c1ccc(N=Nc2ccccc2)cc1 | inactive
C=CC#N | inactive
O=C(O)C(Cl)(Cl)Br | inactive
ClCCOCOCCCl | inactive
Clc1ccccc1 | inactive
Nc1ccc([N+](=O)[O-])cc1N | inactive
CCC/C=N/O | inactive
CCCC[N+](=O)[O-] | inactive
Cl/C=C/CCl | inactive

SMILES | Potency
Nc1ccccc1-c1ccccc1 | inactive
Oc1c(Cl)cccc1Cl | inactive
ClC(Br)Br | inactive
CC(C)C#N | inactive
ClCC(Cl)Cl | inactive
C=CCOCC1CO1 (stereo not given) | inactive
ClC(Cl)C(Cl)Cl | inactive
COC(=O)Nc1cccc(OC(=O)Nc2cccc(C)c2)c1 | inactive
Cc1cccc(C)c1N | inactive
CSSC | inactive
CCC[N+](=O)[O-] | inactive
CCSC(=O)N1CCCCCC1 | inactive
Cc1ccc(N)cc1C | inactive
O=C(O)C(Cl)Br (stereo not given) | inactive
OCCCCO | inactive
Clc1ccc(Cl)c(Cl)c1 | inactive
C=CC=O | inactive
N#C/C=C/C#N | 31.6 µM (active)
Cc1ccccc1[N+](=O)[O-] | inactive
O=C(O)C(Br)CBr (stereo not given) | inactive
